# Test results from PubChem BioAssay (NCI).
# This is part of a sample that, as a whole, favours compounds with a hit. Of some 83,000 tested, about 20% had one in any assay.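 In brief: 96-well plates, 48 h treatment, single concentration, percent growth endpoint.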 Active and inactive are the calls of the source. Rule for the calls: active = growth percent below 10; inactive = the rest.
# How the values were obtained:
# Test in all cases: NCI-60 one-dose screen, 48 h (100 = growth as untreated, 0 = no growth, -100 = all killed)
# Conditions in all cases: 10 µM
# 786-0 renal = tested on: 786-0 renal
# MALME-3M melanoma = tested on: MALME-3M melanoma
# EKVX NSCLC = tested on: EKVX NSCLC
# SN12C renal = tested on: SN12C renal
# TK-10 renal = tested on: TK-10 renal
# ACHN renal = tested on: ACHN renal
# A498 renal = tested on: A498 renal
# CCRF-CEM leukemia = tested on: CCRF-CEM leukemia
# RPMI-8226 leukemia = tested on: RPMI-8226 leukemia
# OVCAR-5 ovarian = tested on: OVCAR-5 ovarian
# OVCAR-4 ovarian = tested on: OVCAR-4 ovarian
# IGROV1 ovarian = tested on: IGROV1 ovarian
# OVCAR-3 ovarian = tested on: OVCAR-3 ovarian
# NCI/ADR-RES ovarian = tested on: NCI/ADR-RES ovarian
# BT-549 breast = tested on: BT-549 breast
# MDA-MB-435 melanoma = tested on: MDA-MB-435 melanoma
# MCF7 breast = tested on: MCF7 breast
# HCT-116 colon = tested on: HCT-116 colon
# HCC-2998 colon = tested on: HCC-2998 colon
# KM12 colon = tested on: KM12 colon
Compound,growth (786-0 renal),growth (MALME-3M melanoma),growth (EKVX NSCLC),growth (SN12C renal),growth (TK-10 renal),growth (ACHN renal),growth (A498 renal),growth (CCRF-CEM leukemia),growth (RPMI-8226 leukemia),growth (OVCAR-5 ovarian),growth (OVCAR-4 ovarian),growth (IGROV1 ovarian),growth (OVCAR-3 ovarian),growth (NCI/ADR-RES ovarian),growth (BT-549 breast),growth (MDA-MB-435 melanoma),growth (MCF7 breast),growth (HCT-116 colon),growth (HCC-2998 colon),growth (KM12 colon)
O=C(/C=C/c1ccco1)c1nc2ccccc2n1Cc1ccc(F)cc1,67.6% (inactive),59.9% (inactive),58.9% (inactive),79.2% (inactive),92.1% (inactive),79.1% (inactive),93.4% (inactive),21.4% (inactive),25.2% (inactive),89.4% (inactive),48% (inactive),52.5% (inactive),46.3% (inactive),72.5% (inactive),59.7% (inactive),77% (inactive),8.93% (active),59.3% (inactive),57% (inactive),50.8% (inactive)
CC1=C(CCC=O)C2=C(C)C3(CC3)[C@@](C)(O)C(=O)C2=C1,-48.9% (active),-96% (active),-81.6% (active),-82.3% (active),-91.6% (active),-100% (active),-56.8% (active),-15.3% (active),1.91% (active),-95.8% (active),-97.4% (active),-79.5% (active),-77.6% (active),-43.5% (active),-23% (active),-88.8% (active),-44.2% (active),-63.9% (active),-91.6% (active),-72.9% (active)
O=C(/C=C/c1cccc(Br)c1)c1nc2ccccc2n1Cc1ccc(Br)cc1,-79% (active),-36.5% (active),-54.8% (active),-10.1% (active),10.4% (inactive),-30.5% (active),81.5% (inactive),-15.6% (active),-34.8% (active),-50.4% (active),35.3% (inactive),-8.02% (active),-51.5% (active),-48.8% (active),-44.7% (active),-31.2% (active),-32.8% (active),-96% (active),-94.7% (active),6.51% (active)
C#CC[Se]C(=O)c1ccc2n[se]nc2c1,63.4% (inactive),41.5% (inactive),13.8% (inactive),56.3% (inactive),65.1% (inactive),35.6% (inactive),95.3% (inactive),-24.8% (active),21.3% (inactive),75.7% (inactive),74.5% (inactive),77.7% (inactive),46.2% (inactive),49.5% (inactive),52.1% (inactive),85.9% (inactive),31.6% (inactive),-27.1% (active),95.8% (inactive),95.2% (inactive)
COC(=O)C[C@](O)(CCCC(C)C)C(=O)O[C@H]1C(OC)=C[C@@]23CCCN2CCc2cc4c(cc2[C@@H]13)OCO4,2.04% (active),-38.5% (active),14.2% (inactive),6.06% (active),4.08% (active),-8.49% (active),-17.2% (active),0.557% (active),-20.7% (active),5.45% (active),-9.31% (active),8.76% (active),-31% (active),14.1% (inactive),-17.8% (active),1.79% (active),-6.98% (active),-7.84% (active),-36.4% (active),0.453% (active)
O=C(NCCCCC(c1ccc(F)cc1)c1ccc(F)cc1)Nc1ccc([N+](=O)[O-])c(C(F)(F)F)c1,-15% (active),-25.8% (active),4.51% (active),7.2% (active),10% (inactive),-2.96% (active),-9.75% (active),-38.8% (active),-39.3% (active),11.8% (inactive),11.5% (inactive),15.4% (inactive),1.5% (active),-4.02% (active),-28% (active),-21.3% (active),1.44% (active),-58.2% (active),7.86% (active),2.48% (active)
C=CCN=C([Se])NC(=O)c1ccc2c(c1)OCO2,85.8% (inactive),110% (inactive),73.5% (inactive),81.5% (inactive),120% (inactive),111% (inactive),82.5% (inactive),87.1% (inactive),105% (inactive),117% (inactive),108% (inactive),75.6% (inactive),112% (inactive),60.3% (inactive),104% (inactive),96.6% (inactive),102% (inactive),43.6% (inactive),92.4% (inactive),41.1% (inactive)
O=C(/C=C/c1ccco1)c1nc2ccccc2n1Cc1ccc(Br)cc1,23% (inactive),44.2% (inactive),17.8% (inactive),43.4% (inactive),77.1% (inactive),48.7% (inactive),105% (inactive),-6.79% (active),-5.78% (active),57% (inactive),46.5% (inactive),31.6% (inactive),22% (inactive),25.7% (inactive),6.02% (active),15.2% (inactive),2.72% (active),8.16% (active),12.7% (inactive),20.7% (inactive)
O=C(/C=C/c1ccc(Br)cc1)c1nc2ccccc2n1Cc1ccc(Br)cc1,-81.3% (active),-42.9% (active),1.19% (active),8.28% (active),23.8% (inactive),-38.2% (active),82.7% (inactive),10.3% (inactive),-9.14% (active),-43.4% (active),35.5% (inactive),-18% (active),-46.9% (active),-38.2% (active),-66.2% (active),-38.5% (active),3.68% (active),-80.9% (active),-89.6% (active),22.5% (inactive)
O=C([Se]C1C=CCCC1)c1ccc(C(=O)[Se]C2C=CCCC2)s1 (stereo not given),-92.7% (active),-85.7% (active),-89.9% (active),-81.8% (active),-80.9% (active),-67% (active),20.6% (inactive),-36.7% (active),-43.1% (active),-89.2% (active),-95.3% (active),-90.4% (active),-92.4% (active),-81.4% (active),-65.7% (active),-61.2% (active),-37.1% (active),-43.1% (active),-67.8% (active),-64.9% (active)
COC(=O)C[C@](O)(CCC(C)C)C(=O)O[C@H]1C(OC)=C[C@@]23CCCN2CCc2cc4c(cc2[C@@H]13)OCO4,-16.1% (active),-45.1% (active),-16.2% (active),-14.9% (active),-16.4% (active),-23.3% (active),-19% (active),-5.42% (active),-19.5% (active),-20.4% (active),-22.7% (active),-19.3% (active),-36.9% (active),-2.69% (active),-33.7% (active),-32.6% (active),-17% (active),-20.4% (active),-62.4% (active),-22.3% (active)
O=C(/C=C/c1ccc(Cl)cc1)c1nc2ccccc2n1Cc1ccc(Br)cc1,38.9% (inactive),71.5% (inactive),39.9% (inactive),52.9% (inactive),93.7% (inactive),51.1% (inactive),115% (inactive),-10.9% (active),-13.4% (active),89.9% (inactive),68.5% (inactive),52.4% (inactive),38.2% (inactive),62.6% (inactive),37.2% (inactive),54.2% (inactive),9.41% (active),33.1% (inactive),65.3% (inactive),67.6% (inactive)
Cc1c2oc3c(C)ccc(C(=O)N[C@@H]4C(=O)N[C@H](C(C)C)C(=O)N5CCC[C@H]5C(=O)N(C)CC(=O)N(C)[C@@H](C(C)C)C(=O)OC4C)c3nc-2c(C(=O)N[C@@H]2C(=O)N[C@H](C(C)C)C(=O)N3CC(=O)C[C@H]3C(=O)N(C)CC(=O)N(C)[C@@H](C(C)C)C(=O)OC2C)c(N)c1=O (stereo not given in full),19% (inactive),-14.5% (active),-12.5% (active),6.6% (active),5.82% (active),2.84% (active),-68.7% (active),2.91% (active),-13.1% (active),5.55% (active),21% (inactive),17% (inactive),6.77% (active),4.49% (active),-9.76% (active),-66.1% (active),1.42% (active),22.3% (inactive),-20% (active),2.23% (active)
O=C(/C=C/c1ccc(Cl)cc1)c1nc2ccccc2n1Cc1ccc(F)cc1,5.13% (active),49.9% (inactive),20.4% (inactive),19.7% (inactive),58.1% (inactive),23.5% (inactive),125% (inactive),-13.1% (active),-20.2% (active),19.1% (inactive),58.8% (inactive),29% (inactive),22.7% (inactive),7.75% (active),2.95% (active),12.1% (inactive),9.25% (active),3.49% (active),32.5% (inactive),24.9% (inactive)
CC1=C(CCC=NNC(N)=O)C2=C(C)C3(CC3)[C@@](C)(O)C(=O)C2=C1,-3.6% (active),-93.4% (active),-25.1% (active),-61.3% (active),-10.5% (active),-37.7% (active),-67.2% (active),10.4% (inactive),1.7% (active),-35.8% (active),-38.1% (active),-34% (active),-57.4% (active),-39.3% (active),-33.7% (active),-96.3% (active),-74.8% (active),1.04% (active),-87% (active),1% (active)
CC1=C(C=O)C2=C(C)C3(CC3)[C@@](C)(O)C(=O)C2=C1,-38.7% (active),1.71% (active),68% (inactive),44.2% (inactive),53.6% (inactive),-61.1% (active),-30.3% (active),18% (inactive),17.1% (inactive),36.7% (inactive),44.5% (inactive),53.6% (inactive),-9.94% (active),16% (inactive),-14.5% (active),-35.2% (active),14% (inactive),-34.7% (active),17.2% (inactive),16.3% (inactive)
